Rows were chosen to be rich in hits. Some 3% of all compounds tested hit in one or more screens of this group.
HEK293 viab: counter-screen for SNCA expression inhibitors: cell viability; HEK-293-SNCA-luc viability, GF-AFC fluorescence, 24 h; Potency, µM (top dose mostly 57.1 µM), for inactives: at the top dose activity change, negative = cytotoxicity, hits mostly cytotoxic; 150,000 compounds, 0.12% hits; AID 1671193;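 also: potency is read from the fitted curve at half-maximal effect; 0% = DMSO-treated cells and -100% = medium-only wells without cells; nearly all actives have a fitted effect of over 30% in size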
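HEK-293-SNCA-luc cells (1500/well) plated 24 h, then exposed 24 h to a dilution series; GF-AFC added 30 min at 37C, fluorescence 405/540 nm; normalised to medium-only and DMSO wells, Hill fit.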
SNCA expr inhib: reduces expression of the alpha-synuclein gene. HEK-293 SNCA-luciferase knock-in, luminescence, 24 h. Potency, µM (doses to about 57.2 µM), for inactives: at the top dose activity change, negative = inhibition, hits mostly inhibitors. 140,000 compounds, 0.17% hits. AID 1671194;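 also: potency is read from the fitted curve at half-maximal effect; plate controls were DMSO cells for no effect and cell-free wells for full effect; nearly all actives have a fitted effect of over 45% in size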
KDM5B inhibitor: KDM5B demethylase inhibition; Q9UGL1; 220,000 compounds, 2.6% hits; KDM5B demethylase, FDH-coupled NADH fluorescence (FDH is formaldehyde dehydrogenase); Potency, µM (top dose mostly 57.7 µM), hits mostly inhibitors; also: potency is read from the fitted curve at half-maximal effect; 0% is about no effect; nearly all actives have a fitted effect of over 70% in size
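Compound dilutions met 200 nM (final) KDM5BΔAP for 10 min at room temperature before substrate addition. The substrate mix held 12.5 µM H3K4me3 with cofactors 25 µM α-ketoglutarate and 50 µM Fe²⁺. NADH signal gain over 30 min defined activity.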
IP6K1 inhibitor: IP6K1 kinase inhibition; Q92551; IP6K1 kinase, ADP-Glo luminescence, 2 h; active compounds read low; activity change, % (series mostly up to about 58 µM); 140,000 compounds, 0.81% hits; in the data active = activity change below about -25%; also: % is scaled to controls: 0 for no effect and ±100 for the full control effect
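ADP-Glo luminescence measures ADP made by human IP6K1 during a 2 h RT reaction with ATP/IP6 (mix at 1.3 mM/130 uM); top library doses 57.5 and 19.1 uM final.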
* hit, by the source's call; i = inactive; ? = inconclusive; nt = no result shown; [ ] = dose if it differs, or a comment. Unless noted, calls follow the shape of the dose curve; as a rule, active = well fitted curve in the direction sought with a large enough effect; inconclusive = small, poorly fitted or top-dose-only effect, or another doubt; inactive = no such curve, though single readings can be large; an effect the other way counts as inactive or inconclusive.

SMILES	HEK293 viab	SNCA expr inhib	KDM5B inhibitor	IP6K1 inhibitor
CCSc1ncc(Cl)c(C(=O)Nc2nnc(CC)s2)n1	-2%	3%	i	1
CCCCOc1ccc(-c2nc(C3CC(=O)N(c4ccc(F)cc4)C3)no2)cc1 (stereo not drawn)	-13%	?	32µM*	-8
CCOc1cc(-c2noc(-c3nnn4c3COC(c3ccc(Cl)cc3)C4)n2)ccc1OC (stereo not drawn)	-14%	6%	?	0
Cc1cccc(C(=O)N(Cc2ccco2)c2ccccn2)c1	nt	nt	i	nt
Cc1ccc(C2Cn3nnc(C(=O)N4CCC(C(=O)NC5CC5)CC4)c3CO2)cc1 (stereo not drawn)	14%	105%	i	0
Cc1ccc(NC(=O)CCNc2c(C)nc3cnccn23)c(F)c1	13%	-12%	25µM*	15
Fc1cccc(-c2cnc(Nc3ccc(N4CCOCC4)cc3)c3c2CCO3)c1	1%[87.6 µM]	17%[87.6 µM]	32µM*	-13
O=C1Nc2ccc(-c3ccccc3F)cc2C(=O)N2CCN(C(=O)c3ccco3)C[C@@H]12	0%[87.6 µM]	-8%[87.6 µM]	35µM*	-1
CNC(=O)C1CCN(c2nc3ccccc3nc2C(F)(F)F)CC1	-2%	15%	i	-20
CN(C)[C@@H]1[C@@H](NC(=O)CCc2nc3ccccc3[nH]c2=O)[C@H]2CCO[C@H]21	3%	5%	28µM*	7
COc1ccccc1-n1nc(-c2c(C)nc3scc(CC(=O)NCc4ccccc4)n3c2=O)cc1C	-15%	3%	25µM*	7
O=C(CCC1CCN(c2cc(NC3CC3)ncn2)CC1)NCC1CC1	7%	1.4µM*	i	-6
Cc1cc(C(=O)N2CCCCC2)c2c(C3CCNC3)noc2n1 (stereo not drawn)	1%	7%	89µM*	1
COc1cccc(C(=O)N[C@H]2[C@H](O)[C@H](O)C[C@@H]2c2ccc(N3CCOCC3)nc2)c1	4%[87.6 µM]	24%[87.6 µM]	35µM*	-6
O=C(c1cc2ccccc2oc1=O)N1CCCc2ccccc21	nt	nt	i	nt
C[S+](=O)([O-])c1ccc(-c2cc3c(cn2)CN(Cc2ccccc2)CCN3)cc1	-13%[87.6 µM]	67%[87.6 µM]	28µM*	-19
CN(Cc1ccc(F)cc1)c1ccc2ncc(Nc3cccc(N[S+](C)(=O)[O-])c3)n2n1	13%	-20%	?	-21
COc1ccc(F)cc1Nc1cnc2ccc(N(C)C)nn12	7%[87.6 µM]	-22%[87.6 µM]	32µM*	-17
CCn1cc(-c2cc3c(cn2)CN(CCc2ccccc2)CCN3)cn1	-12%[87.6 µM]	20%[87.6 µM]	35µM*	-17
OCC1CN(c2ncccn2)CC12CCN(Cc1c[nH]c3ccccc13)CC2 (stereo not drawn)	2%	13%	?	18
COC(=O)[C@@H]1Cc2ncn(Cc3ccc(Cl)cc3)c2CN1S(=O)(=O)c1ccc(OC)cc1	-26%	-30%	i	26
O=C(NCc1ccco1)c1ccc2c(c1)n(Cc1ccc(F)cc1)c(=O)c1ccnn12	?	?	28µM*	35
O=C(Nc1ccccc1)c1c2c(nc3ccccc13)CCC2	nt	nt	i	nt
COc1ccc(-c2cc3c(ccn3C)c(C(=O)NCCc3cnc[nH]3)n2)cn1	-14%[87.6 µM]	-10%[87.6 µM]	35µM*	-9
O=C(C1CCCC1)N1CCN(c2nc3ncccc3o2)CC1	-5%[87.6 µM]	-22%[87.6 µM]	32µM*	6
SMILES	HEK293 viab	SNCA expr inhib	KDM5B inhibitor	IP6K1 inhibitor
COc1ccc(-c2cc3nc4c(c(=O)n3[nH]2)CN(C(=O)c2ccc(C)cc2)CC4)cc1	13%	?	?	14
CC(C)c1noc([C@@H]2C[C@@H](O)CN2Cc2cc3ccccc3o2)n1	2%[87.6 µM]	6%[87.6 µM]	40µM*	6
COc1ccc(OCC2(C)COc3ccc(C(=O)NCC4CCOCC4)cc3N2)cc1 (stereo not drawn)	6%[87.6 µM]	-4%[87.6 µM]	32µM*	-2
O=C(c1ccc(C(F)(F)F)cc1)N1CCN(Cc2ccccc2-c2cccnc2)CC1	9%[12.5 µM]	-26%	nt	12
COc1cc(-c2nc(-c3c(C)noc3C)cc3c2cc(C)n3CCN(C)C)ccn1	-10%[87.6 µM]	0%[87.6 µM]	32µM*	-8
Cc1cc2c(-c3cccc(S(C)(=O)=O)c3)nc(-c3c(C)noc3C)cc2[nH]1	-25%[87.6 µM]	79%[87.6 µM]	35µM*	-18
CCOc1nccnc1NC1CCN(C(=O)NC)CC1	3%	-22%	28µM*	5
CC(=O)N1CCCC1C(=O)Nc1ccc(-c2nc3ccccc3o2)cc1 (stereo not drawn)	-3%	131%	28µM*	-5
COCCNC(=O)C1CCCN1Cc1cccc(-c2ccc(C)c(Cl)c2)c1 (stereo not drawn)	nt	nt	nt	16
CC1(COc2ccccc2)COc2ccc(C(=O)NCc3cnccn3)cc2N1 (stereo not drawn)	5%[87.6 µM]	15%[87.6 µM]	i	14
COc1ccc(N2CC3CCC(C2)N3Cc2cccc(-c3ccc(F)cc3F)c2)cc1	9%	97%	79µM*	6
COc1ccc(-c2cn3cc(C(=O)N4CCOCC4)nc3s2)cc1	-8%[87.6 µM]	-87%[87.6 µM]	nt	9
c1cncc(-c2cc(-c3ccc4cn[nH]c4c3)cn3cncc23)c1	-9%[87.6 µM]	?	35µM*	1
CCOC(=O)COc1ccc([N+](=O)[O-])cc1-c1ccnc2cc(-c3ccc(C)cc3)nn12	3%	15%	i	2
COc1ccc(CC(=O)N2CCC3(CC2)CN(c2ncccn2)CC3CO)cc1 (stereo not drawn)	2%	9%	?	16
COc1ccc(CCNC(=O)c2cc([N+](=O)[O-])cc([N+](=O)[O-])c2)cc1OC	nt	nt	i	nt
Cn1ccc2c(C(=O)NCc3cccnc3)nc(-c3ccccc3)cc21	1%[87.6 µM]	0%[87.6 µM]	32µM*	-3
CC1(C(=O)NCc2cccnc2)CCCc2cnc(Nc3ccccc3)nc21 (stereo not drawn)	-28%[87.6 µM]	-27%[87.6 µM]	i	-1
O=C1CC(c2noc(-c3ccc4c(c3)OCO4)n2)CN1c1ccc(Cl)cc1 (stereo not drawn)	8%	-22%	28µM*	21
CC1CCC(NC(=O)CSc2ncnc3c2cnn3-c2ccccc2)CC1 (stereo not drawn)	nt	nt	i	nt
CCOC(=O)N1CCN(Cc2nc3cc(NC(=O)c4ccccc4OC)ccc3n2C(C)C)CC1	-15%	38%	?	-57*
O=C1CCCN1CC1CCN(C(=O)c2ccc(N3CC[C@H](O)C3)nc2)CC1	-1%	2%	?	44
CC(C)c1ccc(NC(=S)NC2CCSc3ccccc32)cc1 (stereo not drawn)	nt	nt	i	nt
COc1ccc(CNC(=O)CN(c2ccc(OC)cc2)S(=O)(=O)c2c(C)[nH]c(=O)[nH]c2=O)cc1	13%	85%	i	-12
COc1ccc(S(=O)(=O)Oc2ccc3c(c2)O/C(=C\c2ccc(OC)cc2OC)C3=O)cc1	nt	nt	i	nt
SMILES	HEK293 viab	SNCA expr inhib	KDM5B inhibitor	IP6K1 inhibitor
O=C(NCCc1ccc(F)cc1)C1CCN(C(=O)c2ccc(-c3cccs3)cc2)CC1	nt	nt	nt	-13
COc1cccc(C(=O)NCCn2ccn3nc(-c4ccc(C)cc4C)cc3c2=O)c1OC	5%	73%	?	-3
CCOC(=O)c1ccccc1NC(=O)Cn1c(N(C)Cc2ccccc2)nc(C)cc1=O	10%	-3%	16µM*	12
COc1cc(C)c(C)cc1S(=O)(=O)N1CCN(c2c(C)cccc2C)CC1	nt	nt	i	nt
CCc1c(C)sc(NC(=O)Cc2c(Cl)cccc2Cl)c1C#N	nt	nt	i	nt
CCOc1ccc(NC(=O)c2nc(S(=O)(=O)Cc3ccc(C)cc3)ncc2Cl)cc1	nt	nt	i	nt
CCOc1ccc(CN(C(=O)c2cc(=O)c3cc(Cl)c(C)cc3o2)C2CCS(=O)(=O)C2)cc1 (stereo not drawn)	nt	nt	i	nt
CC1(C)OC2=C(C(=O)c3ccccc3C2=O)[C@H](NCc2ccccc2)[C@H]1O	14µM*	12µM*	nt	nt

Compound activity: PubChem, National Center for Advancing Translational Sciences (NCATS)
